# ChEMBL document CHEMBL3988442, “University of Dundee, Small-Polar-MMV Screening Library” (2021)
# Screen size: about 69,000 compounds; about 1,000 (1.4%) showed an effect of 50% or more. Shown is part of a subset that was picked to be rich in strong results.
# Tested on: Leishmania donovani
# Assay: Leishmania intramacrophage assay
# Type: functional, organism-based
# Design: scale not given: in the data most compounds retested in dose-response had high values
structure (smiles),measurement,setting,value
CC(C)c1cc(NC(=O)c2ccc(C(=O)NC(C)(C)C)cc2)[nH]n1,Percent Effect,"30 µM, 30.03 µM",58.67%
CC(C)c1cc(NC(=O)c2ccc([S+]([O-])C(C)C)cc2)[nH]n1 (stereo not given),Percent Effect,30 µM,33.29%
CC(C)c1cc(NC(=O)c2cccnc2)[nH]n1,Percent Effect,30 µM,2.786%
CC(C)c1cc(NC(=O)c2ccncc2)[nH]n1,Percent Effect,30 µM,-9.457%
CC(=O)N1CCC(NC(=O)Cc2nc3nc(C)cc(C)n3n2)CC1,Percent Effect,"30.3 µM, […]",9.867%
O=C(c1ccc(CN2CCCCC2)cc1)N1Cc2cnn(CCO)c2C1,Percent Effect,"30.3 µM, […]",4.685%
COCCNC(=O)Nc1ccc(-c2nc(C(C)C)no2)cc1,Percent Effect,"30.3 µM, […]",-5.463%
Cc1nn(C)c(C)c1C1CCCN1c1ncnc2c1CCC2 (stereo not given),Percent Effect,"30.3 µM, […]",30.84%
COc1c(C2CCCN2c2ncnc3c2CCC3)c(C)nn1C (stereo not given),Percent Effect,"30.3 µM, […]",55.59%
Cc1nn(C)c(Cl)c1C1CCCN1c1ncnc2c1CCC2 (stereo not given),Percent Effect,"30.3 µM, […]",-27.23%
O=C(CN1CCSCC1c1ccccc1)N1CCCC1 (stereo not given),Percent Effect,"30.3 µM, […]",-14.01%
O=c1ccc(-c2cccs2)nn1CN1CCCCCC1,Percent Effect,"30 µM, 30.03 µM",13.2%
Cc1cc(N2CCC(O)(CN(C)C)C2)c2cc3c(cc2n1)OCO3 (stereo not given),Percent Effect,"30.3 µM, […]",-1.24%
Cn1cc(CN2Cc3cn(C)nc3C(COCC3CC3)C2)cn1 (stereo not given),Percent Effect,"30.3 µM, […]",53.65%
COc1ccc(CN2Cc3cn(C)nc3C(COCC3CC3)C2)cc1 (stereo not given),Percent Effect,"30.3 µM, […]",16.82%
Cn1cc2c(n1)C(COCC1CC1)CN(Cc1ccsc1)C2 (stereo not given),Percent Effect,"30.3 µM, […]",-18.37%
CCN(CC1CCOC1)C(=O)Nc1ccc(N2CCCC2)nc1 (stereo not given),Percent Effect,"30 µM, 30.03 µM",21.14%
COCCN(Cc1cnn(C)c1)C(=O)C1CCCN(C2CCOCC2)C1 (stereo not given),Percent Effect,"30.3 µM, […]",2.022%
CC(C)c1nnc2n1CCN(C(=O)CN1Cc3ccccc3C1=O)C2,Percent Effect,"30 µM, 30.03 µM",-6.489%
CC(CC(=O)Nc1ccc(C(=O)N(C)C)c(Cl)c1)n1cccc1 (stereo not given),Percent Effect,"30.3 µM, […]",51.53%
CC(C)CNC(=O)c1ccc(NC(=O)NC(C)C)cc1Cl,Percent Effect,"30.3 µM, […]",-0.4257%
COc1cccc(NC(=O)CNc2ccc(C(=O)N(C)C)c(Cl)c2)c1,Percent Effect,"30.3 µM, […]",28.32%
CCCN1CCCCC1C(=O)Nc1ccc(-c2nnc[nH]2)cc1 (stereo not given),Percent Effect,"30.3 µM, […]",6.317%
CC(C)N(CC(=O)Nc1ccc(Br)cc1Cl)Cc1cccnc1,Percent Effect,"30.3 µM, […]",0.9398%
Cc1ccnc(CNC(=O)C2CC(=O)N(CCN(C)C)C2)c1 (stereo not given),Percent Effect,"30.3 µM, […]",7.855%
CN(C)c1nccc(C2CCCCN2Cc2cnn3cccnc23)n1 (stereo not given),Percent Effect,"30.3 µM, […]",15.49%
CNc1nccc(C2CCCCN2Cc2cnn3cccnc23)n1 (stereo not given),Percent Effect,"30.3 µM, […]",53.78%
c1cnc2c(CN3CCCCC3c3ccncn3)cnn2c1 (stereo not given),Percent Effect,"30.3 µM, […]",9.705%
Cc1csc2c(=O)n(CCN3CCC(c4ccccc4)CC3)cnc12,Percent Effect,"30.3 µM, […]",-32.46%
Cc1nccn1CCCN1CCCC(c2nccn2C)C1 (stereo not given),Percent Effect,"30.3 µM, […]",28.64%
Cc1nccn1CCCN1CCCC(c2ccccc2)C1 (stereo not given),Percent Effect,"30.3 µM, […]",72.11%
Cc1nccn1CCCN1CCCC(c2nccn2CC2CCC2)C1 (stereo not given),Percent Effect,"30.3 µM, […]",28.26%
Cc1cnn(CCNCc2c(C)nn(-c3ccccc3)c2C)c1,Percent Effect,"30.3 µM, […]",-2.378%
CC(C)c1nc(C(=O)N2C[C@H](C(C)C)[C@@H](N)C2)cs1,Percent Effect,"30.3 µM, […]",39.61%
COCCn1nc(C(=O)N2CCN(C)CC2C)ccc1=O (stereo not given),Percent Effect,"30.3 µM, […]",4.243%
CCCc1nnsc1C(=O)NCC1CCN(c2ccccn2)CC1,Percent Effect,"30 µM, 30.03 µM",33.4%
Cc1nnsc1C(=O)NCC1CCN(c2ccccn2)CC1,Percent Effect,"30.3 µM, […]",51.71%
CCCc1nnsc1C(=O)NCC1CCN(c2ncccn2)CC1,Percent Effect,"30.3 µM, […]",10.89%
COCC(C)NC(=O)c1cc(C)n(-c2cccc(OC)c2)c1C (stereo not given),Percent Effect,30 µM,9.783%
CCNc1cc2c(nn1)CCN(C(=O)c1ccsc1)C2,Percent Effect,30 µM,18.6%
COc1ccc(C)cc1CNC(=O)C1=NN(c2ccccc2)C(=O)CN1,Percent Effect,"30.3 µM, […]",34.24%
COCc1ccc(CNC(=O)C2=NN(c3ccccc3)C(=O)CN2)cc1,Percent Effect,"30 µM, 30.03 µM",41.01%
N#Cc1ccc(CNC(=O)C2=NN(c3ccccc3)C(=O)CN2)cc1,Percent Effect,"30.3 µM, […]",17.15%
COc1ccccc1CNC(=O)C1=NN(c2ccc(C)cc2)C(=O)CN1,Percent Effect,"30 µM, 30.03 µM",61.91%
COc1ccc(CNC(=O)C2=NN(c3ccc(C)cc3)C(=O)CN2)cc1,Percent Effect,"30.3 µM, […]",51.58%
COc1ncccc1CNC(=O)C1=NN(c2ccccc2)C(=O)CN1,Percent Effect,"30.3 µM, […]",-11.09%
Cc1ccc(CN2CCc3nc(C(C)C)nc(O)c3CC2)s1,Percent Effect,"30.3 µM, […]",14.32%
CCCc1noc(C2CC(=O)N(C(C)(C)C)C2)n1 (stereo not given),Percent Effect,"30.3 µM, […]",13.52%
Cc1cc(Nc2ncccn2)nc(C2CCCN(CCO)C2)n1 (stereo not given),Percent Effect,"30.3 µM, […]",24.35%
CC(C)(C)OC(=O)N[C@@H]1C[C@@H](O)CN(C(=O)c2cccc(F)c2)C[C@H]1O,Percent Effect,"30.3 µM, […]",29.87%
